# The entries come from a sample that favours the strongest signals as a whole.
# Legend:
# Assay in all cases: glycan array binding signal (z-score within array); higher = stronger binding
# Conditions in all cases: glycan notation: IUPAC condensed, linker removed
# GalNAc(a1-3)Gal = target: GalNAc(a1-3)Gal
# Summary of the method: (§1)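 The binding signal is a Z-score computed within each array and averaged over linkers. Arrays of the same protein sequence at different concentrations or buffers were also averaged together. Data originate from 3228 arrays in the Consortium for Functional Glycomics database, kept only where the protein sequence was available.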
# Glc(a1-4)Glc = target: Glc(a1-4)Glc
# Summary of the method: as §1
# GlcA(b1-3)Gal = target: GlcA(b1-3)Gal
# Summary of the method: as §1
# [1] = target: GlcNAc(a1-4)Gal(b1-4)GlcNAc(b1-3)Gal(b1-4)Glc
# Summary of the method: as §1
# [2] = target: GlcNAc(a1-6)Gal(b1-4)GlcNAc
# Summary of the method: as §1
# [3] = target: GlcNAc(b1-2)[GlcNAc(b1-4)]Man(a1-3)[GlcNAc(b1-4)][GlcNAc(b1-2)[GlcNAc(b1-6)]Man(a1-6)]Man(b1-4)GlcNAc(b1-4)[Fuc(a1-6)]GlcNAc
# Summary of the method: as §1
# [4] = target: GlcNAc(b1-4)GlcNAc(b1-4)GlcNAc
# Summary of the method: as §1
# [5] = target: GlcNAc(b1-4)GlcNAc(b1-4)GlcNAc(b1-4)GlcNAc(b1-4)GlcNAc
# Summary of the method: as §1
# Neu5Ac(a2-3)Gal = target: Neu5Ac(a2-3)Gal
# Summary of the method: as §1
# [6] = target: Neu5Ac(a2-3)Gal(b1-3)GlcNAc(b1-2)Man(a1-3)[Neu5Ac(a2-3)Gal(b1-3)GlcNAc(b1-2)Man(a1-6)]Man(b1-4)GlcNAc(b1-4)GlcNAc
# Summary of the method: as §1
# [7] = target: Neu5Ac(a2-3)Gal(b1-3)]Neu5Ac(a2-3)Gal(b1-4)]GlcNAc
# Summary of the method: as §1
# [8] = target: Neu5Ac(a2-3)Gal(b1-4)GlcNAc(b1-2)[Neu5Ac(a2-3)Gal(b1-4)GlcNAc(b1-4)]Man(a1-3)[GlcNAc(b1-4)][Neu5Ac(a2-3)Gal(b1-4)GlcNAc(b1-2)[Neu5Ac(a2-3)Gal(b1-4)GlcNAc(b1-6)]Man(a1-6)]Man(b1-4)GlcNAc(b1-4)GlcNAc
# Summary of the method: as §1
# [9] = target: Neu5Ac(a2-3)Gal(b1-4)GlcNAc(b1-3)Gal(b1-4)GlcNAc(b1-3)GalNAc
# Summary of the method: as §1
# [10] = target: Neu5Ac(a2-3)Gal(b1-4)[Fuc(a1-3)]GlcNAc(b1-3)GalNAc
# Summary of the method: as §1
# [11] = target: Neu5Ac(a2-3)[GalNAc(b1-4)]Gal(b1-4)Glc
# Summary of the method: as §1
# [12] = target: Neu5Ac(a2-6)Gal(b1-4)GlcNAc(b1-2)Man(a1-3)[Gal(b1-4)GlcNAc(b1-2)Man(a1-6)]Man(b1-4)GlcNAc(b1-4)GlcNAc
# Summary of the method: as §1
# [13] = target: Neu5Ac(a2-6)Gal(b1-4)GlcNAc(b1-2)Man(a1-3)[Neu5Ac(a2-6)Gal(b1-4)GlcNAc(b1-2)Man(a1-6)]Man(b1-4)GlcNAc(b1-4)[Fuc(a1-6)]GlcNAc
# Summary of the method: as §1
# [14] = target: Neu5Ac(a2-6)Gal(b1-4)GlcNAc(b1-2)Man(a1-6)Man(b1-4)GlcNAc(b1-4)GlcNAc
# Summary of the method: as §1
# [15] = target: Neu5Ac(a2-6)Gal(b1-4)GlcNAc(b1-2)[Neu5Ac(a2-6)Gal(b1-4)GlcNAc(b1-6)]Man(a1-6)[Neu5Ac(a2-6)Gal(b1-4)GlcNAc(b1-2)Man(a1-3)][GlcNAc(b1-4)]Man(b1-4)GlcNAc(b1-4)GlcNAc
# Summary of the method: as §1
# [16] = target: Neu5Ac(a2-6)Gal(b1-4)GlcNAc(b1-3)Gal(b1-4)GlcNAc(b1-3)Gal(b1-4)GlcNAc(b1-2)Man(a1-3)[Neu5Ac(a2-6)Gal(b1-4)GlcNAc(b1-3)Gal(b1-4)GlcNAc(b1-3)Gal(b1-4)GlcNAc(b1-2)Man(a1-6)]GalNAc
# Summary of the method: as §1
# [17] = target: Neu5Ac(a2-6)Gal(b1-4)GlcNAc(b1-3)GalNAc
# Summary of the method: as §1
# [18] = target: Neu5Ac(a2-6)GalNAc(b1-4)GlcNAc6S
# Summary of the method: as §1
# [19] = target: Neu5Ac(a2-8)Neu5Ac(a2-3)[Gal(b1-3)GalNAc(b1-4)]Gal(b1-4)Glc
# Summary of the method: as §1
# [20] = target: Neu5Ac(a2-8)Neu5Ac(a2-8)Neu5Ac(a2-3)Gal(b1-4)Glc
# Summary of the method: as §1
# [21] = target: Neu5Gc(a2-3)Gal(b1-3)GlcNAc
# Summary of the method: as §1
# [22] = target: Neu5Gc(a2-8)Neu5Gc(a2-3)Gal(b1-4)GlcNAc
# Summary of the method: as §1
binder,measurement,setting,value
SP15308B-bot-339-22-339 (Bacteroides ovatus) (protein) NEWEDEQYEQYVSFKAPIASGSDGVTTIYVRYKDNGKVTYQLPIIVSGSTVNSQDRDIHIAVDKDTLKTLNIERFSLYRPELWYTEMEEDKYEFPETVHIPAGSCVELLNIDFNLQDIDMLEKWVLPLTIVDDGSYAYQSHPRKNYAKALLKVVPFNNYSGSYTASSMKVYTYINGKPDTNARTTDKRTGYVVDNNSIFFYAGLINEDMDKDMRKKYKINVHFKEDGTLDMKQDDPSNEMEFELIGTPTYSSTSVMDATRPYLERRYVQIMFEYDFQDFTYGGSGTEVIPIKYRVAGSMTLLRNINTQIPDEDQQIEW,glycan array binding signal (z-score),GalNAc(a1-3)Gal,3.52
same,glycan array binding signal (z-score),Glc(a1-4)Glc,0.066
same,glycan array binding signal (z-score),GlcA(b1-3)Gal,0.229
same,glycan array binding signal (z-score),[1],-0.022
same,glycan array binding signal (z-score),[2],-0.154
same,glycan array binding signal (z-score),[3],-0.263
same,glycan array binding signal (z-score),[4],-0.544
same,glycan array binding signal (z-score),[5],-0.482
same,glycan array binding signal (z-score),Neu5Ac(a2-3)Gal,-0.692
same,glycan array binding signal (z-score),[6],-0.211
same,glycan array binding signal (z-score),[7],-0.519
same,glycan array binding signal (z-score),[8],-0.547
same,glycan array binding signal (z-score),[9],-0.308
same,glycan array binding signal (z-score),[10],2.38
same,glycan array binding signal (z-score),[11],-0.526
same,glycan array binding signal (z-score),[12],0.001
same,glycan array binding signal (z-score),[13],1.73
same,glycan array binding signal (z-score),[14],-0.086
same,glycan array binding signal (z-score),[15],-0.729
same,glycan array binding signal (z-score),[16],0.664
same,glycan array binding signal (z-score),[17],-0.409
same,glycan array binding signal (z-score),[18],-0.231
same,glycan array binding signal (z-score),[19],-0.005
same,glycan array binding signal (z-score),[20],-0.189
same,glycan array binding signal (z-score),[21],-0.652
same,glycan array binding signal (z-score),[22],-0.454
